Assay results: PubChem BioAssay AID588689 (Southern Research Specialized Biocontainment Screening …, 2011)
About 1,000 (0.29%) of roughly 340,000 compounds were called active. Cut-off read from the data, not from the text of the source: inconclusive = inhibition above about 29% without an active follow-up result; inactive = below that. Not all results are given here. Entries with a potency or affinity are not part of this list.

Target: Genome polyprotein (Dengue virus type 2 (strain 16681-PDK53)) (UniProt P29991)
Assay: flavivirus cap methylation enzyme inhibition – biochemical, confirmation dose response, primary screen (AID 588689)
Settings: Dengue-2 NS5 methyltransferase capping enzyme assay, at 25 µM, stronger effect = higher value
[1] = measured here: pilot screen replicate inhibition

Compound	inhibition	inhibition [1]
O=C(Nc1ccccn1)c1ccc(Cl)c(S(=O)(=O)N2CCCC2)c1	-10.4% (inactive)	–
O=C(CCN1CCN(CCO)CC1)Nc1cccc(Br)c1	0% (inactive)	–
N#Cc1cc([N+](=O)[O-])ccc1NC(=O)COC(=O)C1CC2CCCC(C1)C2=O (stereo not given)	-2.16% (inactive)	–
COc1cc(/C=N/NC(N)=O)ccc1OCC(=O)Nc1ccc(C)c(C)c1	-9.1% (inactive)	–
CCOc1cc(/C=N\Nc2ccc([N+](=O)[O-])cc2)ccc1OCC(=O)Nc1ccc(C)c(C)c1	22% (inactive)	–
CCC(=O)Nc1nnc(-c2cccs2)s1	-6.55% (inactive)	–
COc1ccc([N+](=O)[O-])cc1NS(=O)(=O)Cc1ccccc1	-3.44% (inactive)	–
CCN(CC)S(=O)(=O)c1ccc(OC)c(NS(=O)(=O)Cc2ccccc2)c1	-2.33% (inactive)	–
COc1ccc(NS(=O)(=O)Cc2ccccc2)cc1OC	0% (inactive)	–
COc1cc(/C=C2/SC(N)=NC2=O)ccc1Oc1ccc([N+](=O)[O-])cc1[N+](=O)[O-]	4.51% (inactive)	–
CSc1ccc(S(=O)(=O)Nc2ccc3c(c2)NC(=O)CC3)cc1	0% (inactive)	–
CN(CC(=O)Nc1ccc(Cl)c(C(F)(F)F)c1)C(=O)c1cccc2cccnc12	2.2% (inactive)	–
Cc1ccc(O)c(NC(=O)Cc2ccc3ccccc3c2)c1	-11.9% (inactive)	–
CC(NC(=O)CCNS(=O)(=O)c1cccc2nonc12)c1ccccc1 (stereo not given)	-6.33% (inactive)	–
NC(=S)N/N=C/c1cn(CCC(=O)O)nc1-c1cccc(Br)c1	-15.9% (inactive)	–
O=Cc1cn(CCC(=O)O)nc1-c1cccc(Br)c1	14.3% (inactive)	–
O=C(O)CCn1cc(/C=C2\NC(=S)N(c3ccccc3)C2=O)c(-c2ccc(Br)cc2)n1	3.12% (inactive)	–
Cc1ccc(-c2nn(CCC(=O)O)cc2/C=C\C(=O)c2ccc(Br)cc2)cc1	7.02% (inactive)	–
O=C(O)CCn1cc(C(=O)O)c(-c2ccccc2)n1	-1.47% (inactive)	–
O=Cc1cn(CCC(=O)O)nc1-c1cccc(Cl)c1	-3.9% (inactive)	–
O=C(O)CCn1cc(/C=C2/NC(=S)N(c3ccccc3)C2=O)c(-c2ccccc2)n1	2.91% (inactive)	–
CCOC(=O)/C(C#N)=C/c1cn(CCC(=O)O)nc1-c1cccc(Cl)c1	-8.58% (inactive)	–
Cc1ncc(C(O)c2ccc(N(C)C)cc2)n1Cc1ccccc1 (stereo not given)	0% (inactive)	–

Compound	inhibition	inhibition [1]
CC(C)C(C(=O)NC1CCCC1)N(Cc1ccco1)C(=O)CNS(=O)(=O)c1ccccc1 (stereo not given)	-8.96% (inactive)	–
CCn1c(=O)n(CC)c2cc(N3CCCC3)c(NC(=O)c3ccc(OC)c(Br)c3)cc21	-2.72% (inactive)	–
O=c1ccc(-c2ccc(S(=O)(=O)NCc3cccc(Br)c3)s2)n[nH]1	-1.36% (inactive)	–
CCCCNC(=O)CN(Cc1ccco1)S(=O)(=O)c1ccc(C(C)=O)cc1	-2.95% (inactive)	–
O=C(O)CC1CCC(=C(Cl)Cl)C1 (stereo not given)	4.83% (inactive)	–
Cc1ccc(S(=O)(=O)N(CC(=O)Nc2cccc(C(F)(F)F)c2)C(=O)N2CCN(C)CC2)cc1	-4.32% (inactive)	–
CCn1c(SCC(=O)NC)nnc1C(C)C	4.79% (inactive)	–
Cc1ccccc1-c1c(C)oc2cc(O)ccc2c1=O	1.35% (inactive)	–
COCCN(C(=O)COC(=O)CCc1ccccc1)c1c(N)n(Cc2ccccc2)c(=O)[nH]c1=O	0% (inactive)	–
O=C(O)CCn1cc(/C=C/C(=O)c2ccc(Cl)cc2)c(-c2ccc(Br)cc2)n1	12.8% (inactive)	–
O=C(O)CCn1cc(/C=C\C(=O)c2ccc(Cl)cc2)c(-c2cccc(Br)c2)n1	26% (inactive)	–
CCOc1ccc(NC(=O)CSc2nc(C3CC3)nc3ccccc23)cc1	15.3% (inactive)	–
CCOC(=O)c1c(NC(=O)C(Sc2ccccc2)c2ccccc2)sc(C(N)=O)c1C (stereo not given)	2.74% (inactive)	3.33%
O=c1c2ccccc2[nH]c(=S)n1-c1cccc(S(=O)(=O)N2CCCC2)c1	-8.01% (inactive)	–
CCC(C)/C=C/C1=CC2=C(Cl)C(=O)C3(C)OC(=O)C(C(=O)C(C)C(C)O)C3C2=CO1 (stereo not given)	4.35% (inactive)	–
CC[C@H](C)/C=C(C)/C=C/C1=CC2=CC(=O)[C@]3(C)OC(=O)[C@@H](C(C)=O)[C@@H]3C2=CO1	7.68% (inactive)	–
O=C(Cn1ncc2c([nH]c3ccccc32)c1=O)NCCCN1CCN(c2ccccc2)CC1	0% (inactive)	–
C=CCn1cc(C(=O)NCC2CCCO2)c(=O)c2cc(S(=O)(=O)N3CCCCCC3)ccc21 (stereo not given)	-3.55% (inactive)	–
S=c1[nH]nc(Cc2cccs2)n1-c1ccccc1	-2.82% (inactive)	–
CC(C)(C)c1nnc(NC(=O)C2CCN(c3ncccn3)CC2)s1	-2.45% (inactive)	–
CC1=NN(c2ccc([N+](=O)[O-])cc2)C(=O)/C1=C\N(C)C	-9.46% (inactive)	–
COc1cc(/C=C2/C(=O)N(c3ccc(C)c(C)c3)N=C2C)cc([N+](=O)[O-])c1O	9.88% (inactive)	-3.04%
COc1cc(/C=C2/SC(=O)NC2=O)ccc1Oc1ccc([N+](=O)[O-])cc1[N+](=O)[O-]	23.6% (inactive)	–

Compound	inhibition	inhibition [1]
O=C(c1ccccc1)c1ccc(Oc2ccc([N+](=O)[O-])cc2[N+](=O)[O-])cc1	-2.33% (inactive)	–
O=C(c1ccc(Cl)s1)N1CCc2ccccc21	-1.37% (inactive)	–
O=C(CCN1CCCCC1=O)NC1CCCN(Cc2ccc(Cl)cc2)C1 (stereo not given)	-5.2% (inactive)	–
Cc1ccc(Oc2ccccc2/C=C2\SC(=O)N(C)C2=O)cc1	0% (inactive)	5.03%
CN1C(=O)/C(=C/c2ccccc2OCc2ccc(F)cc2)N(C)C1=S	-7.89% (inactive)	–
O=C1NC(=O)/C(=C/c2ccccc2Oc2ccc(Cl)cc2)S1	-4.16% (inactive)	–
O=C1NC(=O)/C(=C\c2ccccc2Oc2ccc(F)c(F)c2)S1	24.6% (inactive)	–
CCOC(=O)CN(C(=O)CNC(=O)c1ccco1)C(C(=O)NC1CCCC1)c1ccccc1OCC (stereo not given)	-1.62% (inactive)	–
NS(=O)(=O)c1ccc(CCNC(=O)CCNS(=O)(=O)c2ccccc2C(F)(F)F)cc1	0% (inactive)	–
C/C(=N\NS(=O)(=O)c1ccccc1)c1cccc(NC(=O)c2cccc(Cl)c2)c1	-5.93% (inactive)	–
COc1cccc(NC(=O)CN(C)C(=O)CN2C(=O)c3ccc([N+](=O)[O-])cc3C2=O)c1	-7.27% (inactive)	–
CS(=O)(=O)c1ccc(C(=O)OCC(=O)c2ccc(Cl)s2)cc1	4.34% (inactive)	–
CCCCCNC(=O)C1CCC(Cn2c(=S)[nH]c3ccccc3c2=O)CC1 (stereo not given)	-0.74% (inactive)	–
O=C(O)c1ccccc1Nc1ccccc1C(=O)O	4.09% (inactive)	–
COc1cccc(Nc2ccccc2C(=O)O)c1	-2.96% (inactive)	–
COc1ccccc1/C(C)=N/NC(=O)c1nnn(-c2nonc2N)c1C(C)C	-2.62% (inactive)	–
CC(=O)N1CCc2c(sc(NC(=O)c3cccc(N4C(=O)CCC4=O)c3)c2C(N)=O)C1	-10.4% (inactive)	–
Cc1cccc(N2C(=O)/C(=C\c3ccc(C(=O)O)cc3)c3ccccc3C2=O)c1	25% (inactive)	–
O=Cc1ccc(C(=O)O)cc1	-0.73% (inactive)	–
Cn1nc(-c2ccc(Cl)cc2)cc1NC(=O)Nc1ccccc1	-6.13% (inactive)	–
COc1ccc(CN(C)C(=O)Cn2cnc3c(OCc4ccccc4)ncnc32)cc1OC	3.64% (inactive)	2.12%
O=C1c2cccc3cccc(c23)C(=O)N1CCN1CCN(CC(O)COc2ccccc2)CC1 (stereo not given)	1.28% (inactive)	–
COc1ccc(C)cc1NC(=O)CN1CCN(c2ccccn2)CC1	-3.92% (inactive)	–

Compound	inhibition	inhibition [1]
CC(=O)Nn1cc2c(c1-c1ccccc1)c(=O)n(C)c(=O)n2C	-11.6% (inactive)	-4.71%
Cn1c(=O)c2[nH]c(-c3ccccc3Cl)c(O)c2n(C)c1=O	-9.85% (inactive)	–
CSc1nc(C=Nc2ccccc2Cl)c(O)n1Cc1cccc(Cl)c1	-15.4% (inactive)	–
CCc1nnc(SCC(=O)Nc2ccc3c(c2)OCO3)n1CC	2.59% (inactive)	–
COc1cc(/C=C/c2ccc3cccc(O)c3n2)c(Br)cc1O	-37.2% (inactive)	–
COc1cc(C=C2C(=O)c3ccccc3C2=O)ccc1O	25.4% (inactive)	–
CCCCN1C(=O)NC(NS(=O)(=O)c2ccc(N)cc2)(C(F)(F)F)C1=O (stereo not given)	1.6% (inactive)	–
CC#CCN1C=C(C(=O)OCC)C(C)N(Cc2ccc(Br)cc2)S1(=O)=O (stereo not given)	3.64% (inactive)	-3.33%
CCN(CC)C1CC(=O)N(c2ccc(Br)cc2)C1=O (stereo not given)	-14.3% (inactive)	–
CCCCOc1ccc(N2C(=O)CC(N(O)c3ccccc3)C2=O)cc1 (stereo not given)	-3.24% (inactive)	–
COc1ccccc1N1CCN(C2CC(=O)N(c3ccc(F)cc3)C2=O)CC1 (stereo not given)	10.3% (inactive)	–
COc1ccccc1N1C(=O)CC(N(O)c2ccccc2)C1=O (stereo not given)	-4.6% (inactive)	–
CC(=O)c1ccc(C(=O)N(C)C2CCCN(Cc3ccccc3F)C2)s1 (stereo not given)	-12.1% (inactive)	–
O=S(=O)(Nc1nc(-c2ccccc2)cs1)c1cccc(C(F)(F)F)c1	19.9% (inactive)	–
COc1ccc(-c2csc(NS(=O)(=O)c3ccc([N+](=O)[O-])cc3)n2)cc1	19.5% (inactive)	–
Cc1ccc(S(=O)(=O)Nc2nc(-c3ccccc3)cs2)cc1	23% (inactive)	–
Cc1ccc(S(=O)(=O)Nc2ccccc2C(=O)Nc2nc(-c3ccc(F)cc3)cs2)cc1	0.64% (inactive)	–
COc1ccc(S(=O)(=O)N2CCCC2C(=O)NCc2cccs2)cc1 (stereo not given)	-17.2% (inactive)	–
CCOc1ccc(S(=O)(=O)N2CCCCC2)c2ccccc12	-5.6% (inactive)	–
CCc1cccc(C)c1NC(=O)CSc1nc2ccccc2n1CC(=O)N(C)C	-2.07% (inactive)	–
